Reference: PubChem BioAssay (EPA / NIEHS)
Calls of active or inactive are those of the source. How the source made its calls: active means hit-call score of the fitted dose curve at least 0.9, where 1 is the maximum; inactive means score below 0.9.

Columns and labels:
Details in all cases: mRNA level, 48 h; actives raise or lower the signal
[1] = read-out: Glutathione S-Transferase (GSTA2), GSTA2 (gene 2939); assay: LTEA_HepaRG_GSTA2: Life Technologies and Expression Analysis (LTEA) Assay for Glutathione S-Transferase (GSTA2) using HepaRG (AID 2283497)
Method in brief: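 Differentiated human HepaRG cells were exposed in duplicate for 48 h in serum-free induction medium, 8 points from 100 uM top in half-log steps, 0.5% DMSO. GSTA2 mRNA was measured by TaqMan qRT-PCR, normalized to ACTB, GAPDH and POLR2A; bidirectional fit versus DMSO.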

[2] = read-out: Glutamate-cysteine ligase catalytic (GCLC), GCLC (gene 2729); assay: LTEA_HepaRG_GCLC: Life Technologies and Expression Analysis (LTEA) Assay for Glutamate-cysteine ligase catalytic (GCLC) using HepaRG (AID 2283498)
Method in brief: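 Differentiated HepaRG cells exposed 48 h in serum-free induction medium, eight-point half-log series topping at 100 uM in 0.5% DMSO, duplicates. GCLC mRNA by qRT-PCR normalized to ACTB, GAPDH and POLR2A, fitted bidirectionally versus DMSO.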

[3] = read-out: growth arrest and DNA damage 45 (GADD45G), GADD45G (gene 10912); assay: LTEA_HepaRG_GADD45G: Life Technologies and Expression Analysis (LTEA) Assay for growth arrest and DNA damage 45 (GADD45G) using HepaRG (AID 2283499)
Method in brief: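 Differentiated human HepaRG cells, 48 h post-plating, exposed 48 h in serum-free induction medium to 8 half-log concentrations (top 100 uM, 0.5% DMSO) in duplicate. GADD45G mRNA measured by Fluidigm TaqMan qRT-PCR, normalized to ACTB, GAPDH, POLR2A; bidirectional fit versus DMSO.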

[4] = read-out: Glutamate-cysteine ligase regulatory (GCLM), GCLM (gene 2730); assay: LTEA_HepaRG_GCLM: Life Technologies and Expression Analysis (LTEA) Assay for Glutamate-cysteine ligase regulatory (GCLM) using HepaRG (AID 2283500)
Method in brief: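 Differentiated HepaRG cells exposed 48 h in serum-free induction medium to eight half-log concentrations up to 100 uM (0.5% DMSO). GCLM mRNA by TaqMan qRT-PCR, normalized to ACTB, GAPDH and POLR2A; bidirectional fit versus DMSO.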

[5] = read-out: Glutathione S-transferase M3 (GSTM3), GSTM3 (gene 2947); assay: LTEA_HepaRG_GSTM3: Life Technologies and Expression Analysis (LTEA) Assay for Glutathione S-transferase M3 (GSTM3) using HepaRG (AID 2283501)
Method in brief: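 Differentiated human HepaRG cells were exposed in duplicate for 48 h in serum-free induction medium, 8 points from 100 uM top in half-log steps, 0.5% DMSO. GSTM3 mRNA was measured by TaqMan qRT-PCR, normalized to ACTB, GAPDH and POLR2A; bidirectional fit versus DMSO.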

[6] = read-out: Heat shock 70 kDa protein 1 (HSPA1A), gene 3303; assay: LTEA_HepaRG_HSPA1A: Life Technologies and Expression Analysis (LTEA) Assay for Heat shock 70 kDa protein 1 (HSPA1A) using HepaRG (AID 2283502)
Method in brief: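 Human HepaRG cells in serum-free induction medium were exposed in duplicate for 48 h to 8 half-log concentrations, highest 100 uM, in 0.5% DMSO. HSPA1A mRNA read by TaqMan qRT-PCR, normalized to ACTB, GAPDH, POLR2A, fitted bidirectionally against DMSO.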

[7] = read-out: Hypoxia-inducible factor 1-alpha (Homo sapiens) (UniProt Q16665); assay: LTEA_HepaRG_HIF1A: Life Technologies and Expression Analysis (LTEA) Assay for Hypoxia-inducible factor 1 (HIF1A) Trancription factor using HepaRG (AID 2283503)
Method in brief: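 Differentiated HepaRG cells in serum-free induction medium exposed 48 h, in duplicate, to 8-point half-log series from 100 uM in 0.5% DMSO. HIF1A mRNA measured by TaqMan qRT-PCR, normalized to ACTB/GAPDH/POLR2A, fitted bidirectionally versus DMSO.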

[8] = read-out: 3-Hydroxy-3-Methylglutaryl-CoA Synthase 2 (HMGCS2), HMGCS2 (gene 3158); assay: LTEA_HepaRG_HMGCS2: Life Technologies and Expression Analysis (LTEA) Assay for 3-Hydroxy-3-Methylglutaryl-CoA Synthase 2 (HMGCS2) using HepaRG (AID 2283504)
Method in brief: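 Human HepaRG cells in serum-free induction medium were exposed in duplicate for 48 h to 8-point half-log series from 100 uM top in 0.5% DMSO. HMGCS2 mRNA measured by TaqMan qRT-PCR, normalised to ACTB, GAPDH, POLR2A; bidirectional fit versus DMSO.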

HGF (gene 3082) = assay: LTEA_HepaRG_HGF: Life Technologies and Expression Analysis (LTEA) Assay for Hepatocyte Growth Facto (HGF) using HepaRG (AID 2283505)
Method in brief: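 Differentiated HepaRG cells in serum-free induction medium exposed 48 h in duplicate, 8 half-log concentrations from 100 uM in 0.5% DMSO. HGF mRNA by qRT-PCR, normalised to ACTB, GAPDH, POLR2A; bidirectional fitting.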

[9] = read-out: Insulin Like Growth Factor 1 (IGF1), IGF1 (gene 3479); assay: LTEA_HepaRG_IGF1: Life Technologies and Expression Analysis (LTEA) Assay for Insulin Like Growth Factor 1 (IGF1) using HepaRG (AID 2283506)
Method in brief: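 Differentiated HepaRG cells in serum-free induction medium, exposed 48 h in duplicate to 8 half-log concentrations up to 100 uM in 0.5% DMSO. IGF1 mRNA by Fluidigm qRT-PCR, normalised to ACTB, GAPDH and POLR2A.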

[10] = read-out: Insulin-like growth factor-binding protein 1 (IGFBP1), IGFBP1 (gene 3484); assay: LTEA_HepaRG_IGFBP1: Life Technologies and Expression Analysis (LTEA) Assay for Insulin-like growth factor-binding protein 1 (IGFBP1) using HepaRG (AID 2283508)
Method in brief: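 HepaRG cells, plated 48 h then switched to serum-free induction medium, exposed in duplicate for 48 h to 8-point half-log series from 100 uM in 0.5% DMSO. mRNA measured by qRT-PCR, normalized to ACTB/GAPDH/POLR2A; bidirectional fit versus DMSO.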

[11] = read-out: Interleukin 6 (IL6), IL6 (gene 3569); assay: LTEA_HepaRG_IL6: Life Technologies and Expression Analysis (LTEA) Assay for Interleukin 6 (IL6) using HepaRG (AID 2283509)
Method in brief: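 HepaRG cells exposed in duplicate for 48 h to eight half-log concentrations, top 100 uM, in 0.5% DMSO serum-free induction medium. mRNA measured by qRT-PCR, normalized to ACTB, GAPDH and POLR2A. Bidirectional fit versus DMSO.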

[12] = read-out: Interleukin 6 Receptor (IL6R), IL6R (gene 3570); assay: LTEA_HepaRG_IL6R: Life Technologies and Expression Analysis (LTEA) Assay for Interleukin 6 Receptor (IL6R) using HepaRG (AID 2283510)
Method in brief: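 Differentiated HepaRG cells, plated 48 h, then exposed in duplicate for 48 h in serum-free induction medium to 8 half-log concentrations (top 100 uM, 0.5% DMSO). IL6R mRNA measured by TaqMan qRT-PCR, normalized to ACTB/GAPDH/POLR2A; bidirectional fit vs DMSO.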

[13] = read-out: Potassium channel subfamily K member 1 (KCNK1), KCNK1 (gene 3775); assay: LTEA_HepaRG_KCNK1: Life Technologies and Expression Analysis (LTEA) Assay for Potassium channel subfamily K member 1 (KCNK1) using HepaRG (AID 2283511)
Method in brief: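 Differentiated HepaRG cells, 48 h exposure in serum-free induction medium with 0.5% DMSO; 8 concentrations, half-log from 100 uM, duplicate. KCNK1 mRNA by qRT-PCR, normalized to ACTB, GAPDH, POLR2A; bidirectional fit vs DMSO.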

[14] = read-out: Keratin 19 (KRT19), KRT19 (gene 3880); assay: LTEA_HepaRG_KRT19: Life Technologies and Expression Analysis (LTEA) Assay for Keratin 19 (KRT19) using HepaRG (AID 2283512)
Method in brief: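 Differentiated HepaRG cells in serum-free induction medium, exposed 48 h in duplicate to 8 half-log concentrations up to 100 uM in 0.5% DMSO. KRT19 mRNA by qRT-PCR, normalized to ACTB, GAPDH, POLR2A; bidirectional fit vs DMSO.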

[15] = read-out: JUN Transcription Factor, JUN (gene 3725); assay: LTEA_HepaRG_JUN: Life Technologies and Expression Analysis (LTEA) Assay for JUN Transcription Factor using HepaRG (AID 2283513)
Method in brief: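 HepaRG cells, 48 h post-plating, exposed 48 h in serum-free induction medium to 8-point half-log series (top 100 uM, 0.5% DMSO), duplicate; mRNA by qRT-PCR (TaqMan, Fluidigm), normalized to ACTB/GAPDH/POLR2A; bidirectional fit vs DMSO.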

[16] = read-out: Lipase C (LIPC), LIPC (gene 3990); assay: LTEA_HepaRG_LIPC: Life Technologies and Expression Analysis (LTEA) Assay for Lipase C (LIPC) using HepaRG (AID 2283514)
Method in brief: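 HepaRG cells, 48 h after plating, treated in duplicate for 48 h in serum-free induction medium over 8 half-log concentrations from 100 uM, 0.5% DMSO. LIPC mRNA by TaqMan qRT-PCR normalized to ACTB/GAPDH/POLR2A; bidirectional fit versus DMSO.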

[17] = read-out: Lipoprotein lipase (LPL), LPL (gene 4023); assay: LTEA_HepaRG_LPL: Life Technologies and Expression Analysis (LTEA) Assay for Lipoprotein lipase (LPL) using HepaRG (AID 2283515)
Method in brief: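 Differentiated HepaRG cells, plated 48 h, then exposed 48 h in serum-free induction medium to 8 concentrations (top 100 uM, half-log steps) in 0.5% DMSO, duplicate. LPL mRNA measured by qRT-PCR, normalized to ACTB, GAPDH and POLR2A.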

[18] = read-out: Intercellular Adhesion Molecule 1 (ICAM1), ICAM1 (gene 3383); assay: LTEA_HepaRG_ICAM1: Life Technologies and Expression Analysis (LTEA) Assay for Intercellular Adhesion Molecule 1 (ICAM1) using HepaRG (AID 2283507)
Method in brief: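 Differentiated human HepaRG cells in serum-free induction medium exposed 48 h in duplicate to 8 half-log concentrations (top 100 uM, 0.5% DMSO). ICAM1 mRNA quantified by TaqMan qRT-PCR, normalized to ACTB, GAPDH and POLR2A; bidirectional fitting versus DMSO.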

Measured: outcome

Sequence of Hypoxia-inducible factor 1-alpha (Homo sapiens) (Q16665 whole entry, looked up): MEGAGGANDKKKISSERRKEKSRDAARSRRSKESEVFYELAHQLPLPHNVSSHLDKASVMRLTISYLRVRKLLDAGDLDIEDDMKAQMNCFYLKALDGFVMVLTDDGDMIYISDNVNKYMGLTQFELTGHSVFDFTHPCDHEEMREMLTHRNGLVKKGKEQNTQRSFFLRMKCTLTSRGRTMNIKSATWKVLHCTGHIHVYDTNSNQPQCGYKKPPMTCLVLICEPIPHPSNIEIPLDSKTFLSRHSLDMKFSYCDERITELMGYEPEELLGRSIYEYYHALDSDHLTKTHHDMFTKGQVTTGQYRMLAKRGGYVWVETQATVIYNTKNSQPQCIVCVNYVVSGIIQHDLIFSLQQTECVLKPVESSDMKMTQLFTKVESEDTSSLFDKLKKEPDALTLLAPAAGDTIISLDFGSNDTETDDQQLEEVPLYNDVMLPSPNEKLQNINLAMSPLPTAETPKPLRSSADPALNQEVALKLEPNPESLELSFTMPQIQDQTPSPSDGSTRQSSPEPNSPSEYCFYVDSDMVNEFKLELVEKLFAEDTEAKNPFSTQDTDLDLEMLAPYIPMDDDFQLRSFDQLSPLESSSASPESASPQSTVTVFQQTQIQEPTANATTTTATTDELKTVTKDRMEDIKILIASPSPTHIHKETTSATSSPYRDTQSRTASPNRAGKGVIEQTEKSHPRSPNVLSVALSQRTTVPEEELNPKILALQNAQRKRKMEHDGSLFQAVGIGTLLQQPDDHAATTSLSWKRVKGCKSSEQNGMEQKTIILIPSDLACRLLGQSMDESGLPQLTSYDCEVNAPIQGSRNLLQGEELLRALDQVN

O=C(O)CCCCC(=O)O
not listed: [18]
inactive: all other assays above

Cc1ccc2ncccc2c1
not listed: [18]
inactive: all other assays above

Cc1ccc(C)c(O)c1C
inactive: all assays above

CN1CCCC1=O
inactive: all assays above
